# Hit rate of the full screen: of about 69,000 compounds, about 8,600 (12%) showed an effect of 50% or more. This is one part of a sample in which strong results are shown more often than they occur.
# Tested on: Plasmodium berghei
# Assay: Screen against P. berghei liver stage (PbLuc), transformed with Luciferase, at 10uM
# Type: functional, HepG2
# Settings: tested at 10 uM
row,Structure (SMILES),INHIBITION [%]
1,O=C(c1cocn1)N1C[C@H]2CCC[C@@]2(COCc2cccnc2)C1,9.63
2,FC(F)(F)c1cccc(CNc2nccc(C(F)(F)F)n2)c1,-24.2
3,Cc1nc2ccccc2nc1CN1CCc2c(nc(C3CC3)n2C)C1,-12.2
4,C=Cn1ncc(CN2C[C@@H]3CCCN3C[C@H]2Cc2ccccc2)c1C,51.5
5,Cc1nc(C(C)(C)C)sc1C(=O)NCCn1ccnc1,30.9
6,COc1ccc(C(=O)N2CCC(Nc3ccc(C)nn3)CC2)cc1,42
7,O=C1CCC2(CCC(NCc3ccc4c(c3)OCO4)CC2)N1 (stereo not drawn),30.9
8,O=C(CCN1CCCCO1)N1CCC(CO)(CCc2ccccc2)CC1,-29
9,O=C(c1ccc(F)cc1)N1CCC2(CC1)CC(N1CCOCC1)C2,-24.5
10,COc1ccc(N(c2ccc(C)cc2)c2ccc(C(=O)O)s2)cc1,27.8
11,CC1=Nc2c(c(=O)[nH]n2C2CCOCC2)C(c2cccc(Br)c2)S1 (stereo not drawn),3.95
12,COCCNC(=O)C1CN(Cc2ccsc2)Cc2ccnn2C1 (stereo not drawn),5.36
13,O=C(c1ccc[nH]1)N1CCc2c(COCC3CC3)cncc2C1,14.8
14,CC(=O)NCC1CCN(c2cc(C(C)C)nc3ccnn23)CC1,59.4
15,Cc1cc(C)nc(N2CCC(OCCN3CCCCC3)C2)n1 (stereo not drawn),58.2
16,COc1cc(C(=O)Nc2cn[nH]c2)ccc1C,10.45
17,COc1ccc(S(=O)(=O)N2Cc3c(CN(C)C)nn(C)c3C2)cc1,-6.23
18,Cc1cnc(C(=O)N2C[C@@H]3CC[C@H]2CN(S(=O)(=O)N(C)C)C3)cn1,42
19,CNS(=O)(=O)c1ccc(CNC(=O)C2CCCO2)cc1 (stereo not drawn),54.3
20,CNc1nc(N2CCN(C3CCCCC3)C(CCO)C2)nc2c1CCC2 (stereo not drawn),12
21,CC(=O)Nc1ccc(CNc2cccc(CS(C)(=O)=O)c2)cc1,34.6
22,c1cnnc(N2CCCC2CNCCc2cccs2)c1 (stereo not drawn),91
23,CCN(c1ccsc1C(=O)N1CCSCC1)S(=O)(=O)c1ccccc1,-27.5
24,c1csc(CN2CCC3(CC2)CCN(CC2CC2)CC3)n1,23.3
25,Cc1cc(C)n2nc(C(=O)N3CCCC4(CNC(=O)O4)C3)cc2n1 (stereo not drawn),27.4
26,Cn1cccc1C(=O)N1CCC2(CCN2c2ncccn2)C1 (stereo not drawn),72.2

row,Structure (SMILES),INHIBITION [%]
1,COc1ccccc1CC(=O)N1CCC(OCc2cccnc2)CC1,-37.2
2,N#Cc1cccc(CNCCNC(=O)Cc2cccc(F)c2)c1,29.2
3,CNc1cc(N2CCCC2CNCc2csc(C(C)C)n2)ncn1 (stereo not drawn),46.2
4,COCC(=O)N1CCC(c2nc3ccc(N4CCCC4)cn3n2)CC1,-18.2
5,COCCn1ccnc1CN(Cc1ccccn1)Cc1sccc1C,71
6,Cc1nc(C(=O)N2CC[C@@]3(C[C@H](NS(C)(=O)=O)CCO3)C2)cs1,11.3
7,CNc1snc(C)c1C(=O)N1CCCC(n2cccn2)C1 (stereo not drawn),46.2
8,O=C(NCc1cn2c(n1)CN(Cc1cccc(F)c1)CC2)C1CCC1,-14.4
9,O=C(C1CCOC1)N1C[C@H]2CN(Cc3nccs3)C[C@H]2C1 (stereo partly drawn),17.1
10,COc1cccc(CN2CCCCCC2c2sccc2C)c1O (stereo not drawn),23.5
11,CN(Cc1ccc(O)cc1)C(=O)NC1CCCN(c2ncccn2)C1 (stereo not drawn),18.9665
12,COC1CCN(c2ccc(F)cc2CN(C)CC(N)=O)CC1,-3.83
13,CN(C)C(=O)C1(c2cnccn2)CCCN1C(=O)Cc1ccsc1 (stereo not drawn),41
14,O=C(Cc1ccc(S(=O)(=O)C(F)F)cc1)N1CCC1,43.9
15,CCC(C)NC(=O)c1cc(Br)c2c(c1)OCCO2 (stereo not drawn),23.5
16,COCCn1c2c(ccc1=O)CCN(C(=O)Cc1cccs1)CC2,-14.2
17,CCCN(CCn1c(=O)oc2ccccc21)CC1CC1,56.3
18,Cc1cnc(-c2nc(C3CCN(Cc4ccccc4O)CC3)no2)cn1,23.7
19,CCc1nc(-c2cncnc2C2CCNC2)no1 (stereo not drawn),3.6
20,CC(C)COC(=O)N1CCN(C(=O)c2ccc3nccn3c2)CC1,50.1
21,CN(Cc1cc(C(C)(C)C)n[nH]1)C(=O)c1cn2ccsc2n1,-11.5
22,COc1ccc2c(c1)CCCN2C(=O)CN1CCOC(C)C1 (stereo not drawn),50.9
23,O=C(CSCC1CC1)N1CCCN(c2ccc(F)cc2)CC1,59.4
24,CCOC(C)C(=O)Nc1ccc(Sc2nncn2C)c(Cl)c1 (stereo not drawn),64.4
25,O=C1CN(C(=O)CN(CC2CCC2)CC(F)(F)F)CCN1,31
26,Cc1cccc(CNc2cncc(-n3cccn3)n2)c1,47.6

row,Structure (SMILES),INHIBITION [%]
1,CCC[C@@H]1CN(C(=O)c2cc(-c3cccs3)n(C)n2)C[C@H]1NS(C)(=O)=O,18.8
2,CC(NC(=O)c1ccc(=O)n(C)c1)c1ccccc1-n1cccn1 (stereo not drawn),53.8
3,CCc1nc(C2CCCN2Cc2nnc(C3CCC3)o2)no1 (stereo not drawn),41.65
4,COc1ccc(OCc2cc(C(=O)N3CCN[C@H](C)C3)n[nH]2)c(Cl)c1,65.1
5,Cc1occc1C(=O)N1CCOCC2(CCN(C3CCOCC3)C2)C1 (stereo not drawn),43.9
6,c1cnc(-c2nc(CN3CCCC(Cn4cncn4)C3)cs2)nc1 (stereo not drawn),15.6
7,NCCCC(=O)NCC1(O)CCN(c2ccnc3cccnc23)C1 (stereo not drawn),8.3035
8,O=C(COc1ccc(Cl)cc1Cl)N1CCCSCC1CN1CCOCC1 (stereo not drawn),60.1
9,CC(C)(CO)Nc1c(NCc2ccccc2)c(=O)c1=O,17.7
10,CCCc1nnc(NC(C)c2ccc3c(c2)OCCO3)o1 (stereo not drawn),53.9
11,OCc1cc2ccccc2nc1NCC1CCN(CC(F)(F)F)C1 (stereo not drawn),63.8
12,CN(C)c1nccnc1N1CC[C@@]2(O)CCNC[C@H]2C1,15.8
13,Cc1ccc2oc(C(=O)N3CCCC(n4nc(C)nc4C)C3)cc2n1 (stereo not drawn),-2.95
14,CC(O)C1CCN(C(=O)CCOc2ccccc2F)CC1 (stereo not drawn),-17.8
15,CN(C)S(=O)(=O)N1CCN(c2ccnc(N3CCCCC3)n2)CC1,43.1
16,O=C(NCCc1ccccn1)C1CC(=O)N(CC(F)(F)F)C1 (stereo not drawn),2.3
17,CNc1nccc(-c2cnc3sc(C)c(C)n3c2=O)n1,-4.82
18,Cc1nc(C2(O)CCCNCC2)sc1CCOc1ccc(Cl)cc1 (stereo not drawn),73.9
19,O=C1CC(c2ccc3c(c2)OCO3)c2cnn(C3CCCC3)c2N1 (stereo not drawn),87.9
20,CNC(=O)[C@@]12CCO[C@@H]1CCN(S(=O)(=O)c1cc(C)cc(C)c1)C2,54.4
21,Cc1c(C(=O)NCC(C)(C)S(C)(=O)=O)cccc1-c1ccccn1,-53.2
22,CC(C)NC1CCc2c(ccc(=O)n2CCN2CCCC2=O)C1 (stereo not drawn),-20.1
23,Fc1ccc(CN2CCC(c3n[nH]c4nccnc34)CC2)cc1F,35.3
24,O=C(c1ccncc1)N1CCCC2(COCCN(c3ccccc3)C2)C1 (stereo not drawn),-6.82
25,Cc1ccccc1CNC(=O)CNc1ccc(OC2CCOC2)cc1 (stereo not drawn),-6.97
26,Cc1ccc(Oc2nccnc2C2CCN(C(=O)C(C)(C)N)CC2)cc1,33.7

row,Structure (SMILES),INHIBITION [%]
1,COc1ccc(OCC(=O)NS(=O)(=O)c2ccc(Cl)s2)cc1,17.7
2,CCCC(=O)Nc1cccc(C(=O)N(C)CCCC2CCCO2)c1 (stereo not drawn),33.7
3,O=C(Nc1nnc(C(F)F)s1)N[C@H](CCO)c1ccccc1,20.9
4,CCOc1ncccc1NC(=O)N1CCN(Cc2ccncc2)CC1,18.75
5,CCc1ccsc1C(=O)N1CCS(=O)(=O)CC1,53.7
6,Cc1c[nH]nc1C1CCCN1Cc1nccn1C (stereo not drawn),18.4
7,Clc1snnc1CN1CCN(c2nccs2)CC1,57.3
8,CC(C)(CN1CCC2(CCCNC2)C1)N1CCOCC1 (stereo not drawn),-41.8
9,CC[C@@H]1N(Cc2ccsc2)CCC[C@]12CCC(=O)N2C,23.2
10,c1ccc(OCCN2CCC(c3nnc(-c4cccnc4)o3)CC2)cc1,20.8
11,CN1CCCC2(CC1)CCN(C(=O)CCc1ccccc1O)CC2,56.5
12,OC1(CN2CCOC(Cn3cccn3)C2)CCCCC1 (stereo not drawn),-37.7
13,COc1ccc(F)c(-c2cc(NCCO)nc(N)n2)c1,-76.6
14,Cn1nccc1-c1nnn2c1COCC(CNC1CCOCC1)C2 (stereo not drawn),45.7
15,Cc1nn(C)c2cnn(CCCNS(=O)(=O)Cc3ccccc3)c12,41.6
16,O=C(COc1ccccc1)NCCNC(=O)c1scnc1Cl,23.5
17,Cc1ccc(C(=O)NC2CCN(C(=O)Nc3ccccn3)CC2)s1,-21.9
18,Fc1cnc(N2CC[C@@H](N3CCOCC3)[C@@H]2Cc2ccncc2)nc1,21.6
19,Cc1cccc(-c2nc(C)nn2CC(=O)NC(C)C2CC2)c1 (stereo not drawn),33.3
20,O=C(CCOc1ccc(F)cc1)N1CCCC1Cn1cccn1 (stereo not drawn),30.6
21,COc1ncccc1C(=O)N1CC[C@H]2C[C@H](c3ccncn3)O[C@@H]2C1,52
22,O=c1[nH]c2cn(-c3cccc(Cl)c3)c(=O)n2[nH]1,-14.9
23,CN1CC(=O)N(c2cnn(C)c2)CC12CCN(CC1CC1)C2 (stereo not drawn),30.3
24,Cc1ccc(CNC(=O)NC(C)CN2CCOCC2)s1 (stereo not drawn),14
25,CCc1nc(NC2CC(=O)N(CC3CCCCC3)C2)ncc1C (stereo not drawn),2.97

# — ChEMBL document CHEMBL4513216, “Probing the Open Global Health Chemical Diversity Library for Multistage-Active Starting Points for Next-Generation Antimalarials” (ACS Infect Dis, 2020)
